According to PubChem BioAssay (NCI):
The panel holds about 83,000 compounds, 20% with a hit somewhere; the sample as a whole holds those more often.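 Note: values are percent growth. 100 is the growth of untreated cells, values between 100 and 0 indicate rising inhibition; between -100 and 0 indicates cell death.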 A number with no mark means an inactive call. Calls of active or inactive are those of the source.

Tested on: NCI-H522 lung
Assay: NCI-60 one-dose screen, 48 h (100 = growth as untreated, 0 = no growth, -100 = all killed)
Conditions: 10 µM unless noted
Protocol: Growth inhibition of the NCI-H522 human Non-Small Cell Lung tumor cell line is measured as a screen for anti-cancer activity. Cells are grown in 96 well plates and exposed to the test compound for 48 hours. Compounds are tested at a single concentration, which is 10^-5 M for most compounds. The reported endpoint is percent growth (GI% or GIPRCNT), where numbers from 0 - 100% represent growth inhibition, and numbers from -100% - 0 represent cell death. For example, a value of 40 represents 60% growth inhibition. A value of 0 means no net growth occurred over the course of the experiment. A value of -40 indicates 40% of cells at the beginning of the experiment died by the end of the experiment. A value of -100 means all cells are dead at the end of the experiment.
NCI-60 Human Tumor Cell Lines Screen was performed using the standard one-dose NCI protocol, which is described in more detail at https://dtp.cancer.gov/discovery_development/nci-60/default.htm.
Compounds with GIPRCNT values below 10 were considered active. Activity score was based on GIPRCNT using the following formula: […]
Score is 0 for GIPRCNT values of 100 or above, 50 for GIPRCNT values of 0, and 100 for GIPRCNT values of -100.

Question: `O=C(/C=C/c1ccc(C(F)(F)F)cc1)c1ccc(Nc2nc(NCCO)nc(N3CCOCC3)n2)cc1` was tested. Which growth did it give?
Answer: Its growth is 45.6%.

Question: For `O=C(c1ccccc1)N(C(=S)NCCc1ccc(Cl)cc1)c1ccccc1`, which growth is on record?
Answer: Its growth is 92.5%.

Question: For `O=c1c2cc(F)ccc2sc2c(NCCCNCCO)nc3ccc(Cl)cc3c12`, which growth is on record?
Answer: The growth was 49.1%.

Question: `COc1ccc(CCN2C(=O)/C(=C/c3ccc(C4Oc5ccccc5C5CC(c6cccc(OC)c6)=NN54)cc3)SC2=S)cc1` (stereo not given) was tested. Which growth did it give?
Answer: Its growth is 90.3%.

Question: `O=C(/C=C/c1ccccn1)c1ccc(OCc2nnc(-c3ccc(Cl)cc3)o2)cc1` was tested. Which growth did it give?
Answer: Its growth is 63.7%.

Question: Which growth does the source give for `COc1ccc(-c2nc(N3CCN(C(=O)C4CCCCC4)CC3)c3c4c(sc3n2)CCCC4)cc1` here?
Answer: The growth was -23.9% (active).

Question: How did the growth turn out when `COC(=O)c1c2c(c(C)[n+]([O-])c1C)C(=O)C=C(NCc1ccc(F)c(F)c1)C2=O` was run?
Answer: Its growth is -53.1% (active).

Question: Which growth does the source give for `Cn1cc(-c2ccc3ncc(-c4ccc(CC(=O)Nc5cc(C(C)(C)C)no5)cc4)nc3c2)cn1` here?
Answer: Its growth is 41.6%.

Question: With `CCOc1cccc(/C=N\Nc2nc(=O)cc(C(=O)OC)s2)c1O` as the molecule, how does the growth read?
Answer: The growth was 79.3%.

Question: `CN1CCN(Cc2ccc(C(=O)Nc3cncc(C#Cc4cnc5cccnn45)c3)cc2C(F)(F)F)CC1` was tested. Which growth did it give?
Answer: The growth was 40.2%.

Question: How did the growth turn out when `O=C1/C(=C\c2ccc[nH]2)c2ccccc2N1c1ccccc1` was run?
Answer: The growth was 75.5%.

Question: Which growth does the source give for `O=C1/C=C/[C@@H](O)[C@@H]2C[C@@H](O)C[C@H]2/C=C/CCCCO1` here?
Answer: The growth was 19.4%.

Question: With `CCC(C)(C)C(=O)O[C@H]1C[C@@H](C)C=C2C=C[C@H](C)[C@H](CC[C@@H]3CC=CC(=O)O3)[C@H]21` as the molecule, how does the growth read?
Answer: Its growth is 39.4%.

Question: `CCCSC1=NC2C(N(CC)C(=O)N2CC)N1/N=C/C=C/c1ccccc1[N+](=O)[O-]` (stereo not given) was tested. Which growth did it give?
Answer: Its growth is 0.595% (active).

Question: With `CC(=O)c1ccc(NC(=O)Nc2ccc(S(=O)(=O)Nc3ccc(Cl)nn3)cc2)cc1` as the molecule, how does the growth read?
Answer: Its growth is 96.9%.

Question: Which growth does the source give for `CC(C)CCOc1ccc(-c2n[nH]c(C(F)(F)F)c2-c2cncc(C#N)c2)c(O)c1` here?
Answer: The growth was -6.89% (active).

Question: How did the growth turn out when `COc1ccc(-c2cc(=O)c3c(OC)c4ccoc4c(/C=C/C=O)c3o2)cc1` was run?
Answer: Its growth is 88.3%.

Question: `O=c1oc2ccc(Br)cc2c(=O)n1-c1ccc(F)cc1F` was tested. Which growth did it give?
Answer: Its growth is -6.16% (active).

Question: `Cn1nc(C(F)(F)F)c(-c2ccc(Cl)c(C(F)(F)F)c2)c1-c1ccc(OCc2ccc(Cl)cc2)cc1O` was tested. Which growth did it give?
Answer: Its growth is -13.7% (active).

Question: With `CCCC(c1nnnn1C1CCCCC1)N1CCN(C(=O)c2ccco2)CC1` (stereo not given) as the molecule, how does the growth read?
Answer: The growth was 62.5%.

Question: `COc1ccc(N(C)c2nc(N)nc3sc4c(c23)CCCC4)cc1` was tested. Which growth did it give?
Answer: The growth was -13.7% (active).

Question: How did the growth turn out when `CN1C(=O)N(C)C2(c3ccccc3)OC(=S)NC12c1ccccc1` (stereo not given) was run?
Answer: The growth was 90.4%.

Question: With `Cc1ccc(NCCNCC(O)CO)c2c(=O)c3ccccc3sc12` (stereo not given) as the molecule, how does the growth read?
Answer: The growth was 26.6%.

Question: Which growth does the source give for `COc1ccc(-c2cn[nH]c2-c2cc(OC)c(OC)c(OC)c2)cc1OCc1ccccc1` here?
Answer: The growth was -19.7% (active).

Question: How did the growth turn out when `O=C(N=Nc1c(O)[nH]c2ccccc12)c1oc2ccccc2c1CN1CCN(c2ccccc2)CC1` was run?
Answer: The growth was 20.4%.

Question: How did the growth turn out when `COc1ccccc1CNC(=O)C1c2ccccc2C(=O)N(CC(C)C)C1c1cccs1` (stereo not given) was run?
Answer: Its growth is 41%.

Question: How did the growth turn out when `Cc1ccc(NC2=CC(=O)C(=O)c3ccccc32)c(C)c1` was run?
Answer: Its growth is 47.6%.

Question: With `Nc1nonc1-n1nncc1-c1cccnc1` as the molecule, how does the growth read?
Answer: Its growth is 112%.

Question: `O=C(O)CCC(=O)c1ccc(C2CCCCCC2)cc1` was tested. Which growth did it give?
Answer: The growth was 87.5%.

Question: `CNCCNc1nc2ccccc2c2c(=O)c3cccc(C)c3sc12` was tested. Which growth did it give?
Answer: Its growth is 27.8%.

Question: With `CCCCN1CCN(c2ccc3nc(-c4ccc5nc(-c6ccc(OCC)cc6)[nH]c5c4)[nH]c3c2)CC1` as the molecule, how does the growth read?
Answer: The growth was 68.8%.

Question: Which growth does the source give for `O=C1/C(=C/c2ccc(O)cc2)COc2ccc(O)c(O)c21` here?
Answer: Its growth is -47.7% (active).

Question: For `Cc1ccc(C)c(-c2csc(Nc3ccc(C)c(C)c3)n2)c1`, which growth is on record?
Answer: Its growth is 65.3%.

Question: For `O=CCCCC(O)C=O` (stereo not given), which growth is on record?
Answer: Its growth is 107%.

Question: For `OC(c1ccccc1)c1nnc(SCc2ccccc2)n1Cc1ccccc1` (stereo not given), which growth is on record?
Answer: The growth was 86.6%.

Question: `COc1cc(C#N)cc2[nH]c(=O)oc12` was tested. Which growth did it give?
Answer: The growth was 103%.

Question: Which growth does the source give for `Nc1ccc(-c2nc3cc(Oc4ccc(Oc5ccc6[nH]c(-c7ccc(N)cc7)nc6c5)cc4)ccc3[nH]2)cc1` here?
Answer: The growth was 73.7%.

Question: With `CN(C)/C=C1\SC(=Nc2ccc(Cl)cc2)NC1=O` as the molecule, how does the growth read?
Answer: The growth was 95.8%.

Question: `Cc1cccc(NC(=O)c2sc3nc4c(cc3c2N)CCCC4)c1C` was tested. Which growth did it give?
Answer: The growth was -6.44% (active).

Question: With `COc1ccc(-c2cn3c(C(=O)Nc4ccccc4Cl)c(-c4ccccc4)c4c3n2CCCC4)cc1` as the molecule, how does the growth read?
Answer: The growth was 76.7%.
